Screening data: PubChem BioAssay, National Center for Advancing Translational Sciences (NCATS)
JMJD2A Tudor: blocks the human JMJD2A Tudor domain; AID 504339; 390,000 tested, 4.4% active; Potency, µM (titrated, usually from 114 µM), hits mostly inhibitors; AlphaScreen JMJD2A-Tudor / H3K4me3 peptide binding; also: nearly all actives have a fitted effect of over 50% in size
G9a block: blocks human histone lysine methyltransferase G9a; G9a H3K9 monomethylation, AlphaScreen, 2 h; Potency, µM (series often up to 102 µM), hits mostly inhibitors; 350,000 tested, 8.8% active; also: nearly all actives have a fitted effect of over 75% in size
Target sequence (Q96KQ7 913-1193 limits assumed): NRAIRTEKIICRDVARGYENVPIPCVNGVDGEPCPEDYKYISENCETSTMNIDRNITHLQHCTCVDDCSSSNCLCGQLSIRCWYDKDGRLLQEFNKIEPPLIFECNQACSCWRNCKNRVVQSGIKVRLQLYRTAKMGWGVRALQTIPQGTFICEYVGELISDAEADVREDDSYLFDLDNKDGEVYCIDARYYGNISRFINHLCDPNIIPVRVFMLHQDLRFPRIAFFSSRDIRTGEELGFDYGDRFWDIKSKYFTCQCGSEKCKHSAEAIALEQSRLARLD
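Signal arises when biotinylated H3K9 peptide, once monomethylated, bridges streptavidin donor and antibody-captured acceptor beads. Enzyme at 20 nM was preincubated 15 min with test compounds; peptide 500 nM and SAM 20 uM then reacted for 2 h.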
HP1b chromo inh: inhibitors of HP1-beta chromodomain binding to methylated histone tails; P83916; AlphaScreen HP1-beta / biotin-H3K9me3 peptide binding; Potency, µM (series often up to 114 µM), most hits filed as inhibitors; 390,000 tested, 0.56% active; also: nearly all actives have a fitted effect of over 70% in size
Target sequence (P83916 whole entry, looked up): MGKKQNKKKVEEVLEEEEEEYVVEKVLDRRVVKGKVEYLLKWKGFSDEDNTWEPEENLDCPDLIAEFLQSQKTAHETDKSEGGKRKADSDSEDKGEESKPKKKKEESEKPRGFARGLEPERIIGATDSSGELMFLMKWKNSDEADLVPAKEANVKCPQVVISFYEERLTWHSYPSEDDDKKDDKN
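AlphaScreen: HP1-beta (50 nM) preformed 30 min with biotin-H3(1-18)K9me3 peptide (50 nM) in PBS pH 7.4, 0.01% Tween-20. Compound added for 30 min at RT, then streptavidin donor/nickel chelate acceptor beads (10 ug/mL) for 30 min.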
BAZ2B inh: blocks human BAZ2B; Potency, µM (titrated, usually from 114 µM), most hits filed as inhibitors; AlphaScreen BAZ2B-H3K14Ac peptide displacement; 360,000 tested, 4.4% active; Q9UIF8; also: nearly all actives have a fitted effect of over 60% in size
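AlphaScreen luminescence quantifies BAZ2B engagement of H3K14Ac peptide; the protein and biotinylated peptide are both at 50 nM final, buffer PBS pH 7.4 with 0.01% Tween-20, all steps at room temperature.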
Sfp inh: Sfp phosphopantetheinyl transferase inhibition. Q9F4F7. Biochemical Sfp PPTase activity, qHTS. Potency, µM, actives largely listed as inhibitors. 310,000 tested, 3.5% active;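 also: the enzyme is Sfp with the accession as filed and its product quenches rhodamine fluorescence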
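Fluorescence-quenching assay: 15 nM Sfp-PPTase preincubated 15 min at room temperature with compound, then 5 uM rhodamine-CoA and 12.5 uM BHQ-2-labelled YbbR peptide added. Fluorescence (ex 525/em 598 nm) read at start and after 30 min; difference gives rate.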
Of the large screens only hits and unclear results are named; the others gave an inactive call; ! = not active in a repeat. Shown are actives, neighbours in structure and some others; about 12% of the full set was active somewhere. Calls follow the shape of the dose curve; as a rule, active = well fitted curve in the direction sought with a large enough effect; inconclusive = small, poorly fitted or top-dose-only effect, or another doubt; inactive = no such curve, though single readings can be large; an effect the other way counts as inactive or inconclusive.

O=C(O)CC1(CC(=O)N2CCOCC2)CCCC1	none
O=C(COc1cccc2c1CCN(Cc1ccc(Br)cc1)C2=O)NCc1ccco1	JMJD2A Tudor 50µM, G9a block inconclusive, BAZ2B inh inconclusive
CCOc1cc2[nH]c(=S)n(C(C)C)c(=O)c2cc1OCC	none
c1ccc2c(-c3nn[nH]n3)cccc2c1	none
COc1ccc(CCn2c(C)cc(C(=O)COC(=O)c3cnccn3)c2C)cc1	G9a block inconclusive, BAZ2B inh inconclusive
Cc1nn(S(=O)(=O)c2ccc(F)cc2)c(C)c1S(=O)(=O)N1CCCCCC1	none (no result: Sfp inh)
COc1ccc(CCNC(C(=O)Nc2cc(C)cc(C)c2)c2ccccc2)cc1 (configuration not stated)	none
Clc1ccc(OCc2nc(-c3ccccn3)n[nH]2)cc1	JMJD2A Tudor 20µM, BAZ2B inh 22µM
COc1ccc(OC(C)C(=O)NC(C)c2ccccc2)cc1 (configuration not stated)	none
OCCNCc1cccc(-c2ccccc2)c1O	none (no result: G9a block, BAZ2B inh, Sfp inh)
COc1ccccc1OCCOCCN1CCCC1	JMJD2A Tudor 50.1µM, G9a block 25.1µM, HP1b chromo inh inconclusive
O=C(NNc1ccc([N+](=O)[O-])cc1)C1C2CCCCC21 (configuration not stated)	G9a block 89.1µM
COc1ccc(NC(=O)CSc2c(C)nn(-c3nnc(C)c(=O)[nH]3)c2C)cc1	JMJD2A Tudor 40µM, G9a block 13µM, BAZ2B inh 32µM, Sfp inh 50µM
COc1ccc(NC(=O)C2C3C=CC4(CN(Cc5cccnc5)C(=O)C24)O3)c(OC)c1 (configuration not stated)	BAZ2B inh 50µM
OCCN1CCN(C(=S)c2ccc(Cl)c(Cl)c2)CC1	JMJD2A Tudor 56µM, G9a block 2µM, HP1b chromo inh inconclusive, Sfp inh 3.2µM
Cc1ccccc1OCC(=O)N/N=C/c1cccn1C	G9a block inconclusive, BAZ2B inh 45µM
COc1ccc(C(=O)NC(=S)Nc2ccc3oc(=O)ccc3c2)cc1OC	none
COc1ccccc1/C=C/C=N/n1c(-c2ccc(Cl)cc2)n[nH]c1=S	JMJD2A Tudor 89µM, HP1b chromo inh inconclusive, BAZ2B inh inconclusive, Sfp inh 35µM (no result: G9a block)
COc1ccc(Cn2c(=O)[nH]c3cc(C(=O)NCCCN4CCCCCC4)ccc3c2=O)cc1	JMJD2A Tudor 14.1µM, G9a block 56.2µM
CC12CC3OS(=O)OC3CC3C4C(C(OCc5ccccc5)C31)C42 (configuration not stated)	none (no result: JMJD2A Tudor, G9a block, HP1b chromo inh, BAZ2B inh)
CCOC(=O)CSc1nnc(CNc2ccc(Cl)cc2)n1-c1ccccc1	Sfp inh inconclusive
COCCNC(=O)C1CCN(Cc2cc3ccccc3n2Cc2ccc(C)cc2)CC1	none (no result: Sfp inh)
OC(C#CCCN1CCCCC1)(c1ccccc1)c1ccccc1	none (no result: G9a block)
O=C(Nc1ccc(S(=O)(=O)Nc2nccs2)cc1)c1ccc(=O)[nH]c1	JMJD2A Tudor inconclusive, BAZ2B inh 50µM (no result: G9a block)
Cc1cccc(-n2cc(-c3ccccc3)c3c(N4CCOCC4)ncnc32)c1	JMJD2A Tudor inconclusive, G9a block inconclusive
O=C(NC1CCCC1)C(c1cccnc1)N(C(=O)c1csnn1)c1ccccc1Cl (configuration not stated)	JMJD2A Tudor 50µM
Cc1ccc(NC(=O)C2CC(=O)N(c3ccc(OC(C)C)cc3)C2)cc1 (configuration not stated)	none (no result: Sfp inh)
Cc1ccc(NC(=O)CSc2nnc(-c3ccco3)c(-c3ccco3)n2)cc1	JMJD2A Tudor 56µM, G9a block inconclusive, HP1b chromo inh inconclusive, BAZ2B inh 32µM, Sfp inh 8.9µM
O=C(N/N=C/c1ccc(Cl)cc1Cl)c1cccc(F)c1	Sfp inh 20µM
O=C(NCc1ccccn1)c1cccc(NS(=O)(=O)c2ccccc2)c1	none (no result: Sfp inh)
O=[N+]([O-])c1cc(C(F)(F)F)ccc1NCCc1c[nH]c2ccc(O)cc12	JMJD2A Tudor 22µM, G9a block inconclusive, HP1b chromo inh inconclusive, BAZ2B inh 40µM
CCOc1ccc(NC(=O)C2CCN(C(=O)N3CC(C)Oc4ccc(Cl)cc43)CC2)cc1 (configuration not stated)	JMJD2A Tudor inconclusive, G9a block inconclusive, BAZ2B inh 79µM (no result: Sfp inh)
CCOc1ccc(CN2CCN(CC3=Cc4cccc(OC)c4OC3)CC2CCO)cc1 (configuration not stated)	none
COc1ccc(CC(=O)NCC(c2ccc(N(C)C)cc2)N2CCOCC2)cc1 (configuration not stated)	none (no result: Sfp inh)
Cc1ccc(-c2n[nH]c(=S)c3ccccc23)cc1S(=O)(=O)NCC1CCCO1 (configuration not stated)	JMJD2A Tudor 17.8µM, G9a block 22.4µM
COc1ccc(-c2ccc(C3C(C#N)=C(N)Oc4n[nH]c(C)c43)o2)cc1 (configuration not stated)	JMJD2A Tudor inconclusive, G9a block inconclusive, BAZ2B inh 50µM
